# Records with an inconclusive call do not appear. A number with no mark means an inactive call. Active and inactive are the calls of the source. Calls follow the shape of the dose curve; as a rule, active = well fitted activation curve with a large enough effect; inconclusive = small, poorly fitted or top-dose-only effect; inactive = flat fitted curve, though single readings scatter.
# Experiment: qHTS Assay for NPC1 Promoter Activators: Initial hit validation from the primary screen;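 as to activity, positive = activation: reporter driven by the mutant form of the NPC1 promoter; % of control where 0% means no effect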
# Settings: Huh7 NPC1 promoter-luciferase reporter, luminescence, 24 h; series mostly up to 46.1 µM; activity, positive = activation: at the top concentration
# Description: NIH Chemical Genomics Center [NCGC] NIH Molecular Libraries Probe Production centers Network [MLPCN] MLPCN Grant: MH089375-01A1 Assay Submitter (PI): Yiannis A. Ioannou NCGC Assay Overview: Niemann Pick Type C (NPC) is a rare neurodegenerative lipidosis that is characterized by lipid storage in the endosomal/lysosomal system. Treatment modalities for this devastating disease are currently non-existent due to the severe obstacles associated with accessing the central nervous system with proteins or genes. The majority of mutations causing NPC disease are missense mutations that are distributed throughout the length of the NPC1 protein, with the most prevalent being the I1061T allele. Although NPC1 mutant proteins may be functional, they are typically trapped in the ER due to misfolding. […] We have developed and optimized a cell based luciferase reporter assay in 1536 well format for the identification of up-regulators of the mutant NPC1 promoter. This assay presents data on the validation of hits from the primary screen.
# The NPC1 promoter is cloned in front of the luciferase reporter gene, therefore NPC promoter activation results in luciferase expression. Frozen stock of the NPC1 promoter transfected Huh7 cells were obtained from the laboratory of Dr. Yiannis Ioannou (The Mount Sinai School of Medicine, New York, NY). Cells were propagated and maintained at NCGC in medium containing RPMI-1640 supplemented with 10% FBS, 2mM L-glutamine, and 50ug/ml penicillin/streptomycin. Cells were harvested in and plated for assays in OP-MEM I reduced-serum medium supplemented with 10% FBS. The Amplite luciferase reporter gene assay kit was purchased from ABD Bioquest and prepared/stored according to manufacturers recommendations. qHTS Assay Setup: 1. Dispensed 5ul of Huh7 cells stably expressing NPC1-luciferase at a density of 1500 cells per well 1536-well plates. 2. Incubate cells at 37C, 5% CO2, and 95% humidity for 2 hours. 3. Transferred 23nl per well of compound in DMSO solution. 4. Incubated at 37C, 5% CO2, and 95% humidity for 24 hours. 5. Dispensed 3ul per well of Amplite reagent(ABD Bioquest) per well. 6. Incubate at ambient for 10 minutes. 7. Read using the luminescence protocol on the ViewLux plate reader (Perkin Elmer).
# Potency is read from the fitted curve at half-maximal effect.
Compound,Potency,"activity, positive = activation"
O=C(CSc1nnc(-c2ccccc2)o1)Nc1ccccc1F,250 nM (active),
Cc1ccc(NC(=O)c2ncc(Cl)c(Cl)c2Cl)cc1C,,5.4%
CC1CCCN(S(=O)(=O)c2ccc(C(=O)Nc3nnc(-c4ccncc4)o3)cc2)C1 (stereo not given),,-23.3%
COc1ccc(-c2csc(N(CCCN(C)C)C(=O)c3ccccc3C)n2)cc1,,-14.9%
O=C(CCN1C(=O)c2ccccc2C1=O)Nc1ccc(-c2nc3ccccc3s2)cc1,250 nM (active),
Fc1ccc(-c2nc3nc4ccccc4nc3n2Cc2ccco2)cc1,,8.2%
Cc1noc(/C=C/N(C)C)c1S(=O)(=O)N1CCCC(C(=O)N2CCCCC2)C1 (stereo not given),,-1.11%
COc1ccc(S(=O)(=O)NC(C(=O)NCCc2ccccn2)C(C)C)cc1 (stereo not given),,-3.43%
CN(C)C(CNC(=O)CNC(=O)c1ccc2ccccc2c1)c1ccccc1 (stereo not given),,-0.761%
COc1ccc(OC)c(S(=O)(=O)N2CCN3CCCC3C2)c1 (stereo not given),,-2.34%
OCCC1CN(Cc2nc3ccccc3s2)CCN1C1CCCC1 (stereo not given),,6.25%
COC(=O)c1cn(NC(=O)C2CCCCC2)c(=O)c2ccccc12,,-0.672%
CC(Sc1nnc(C(F)(F)F)n1C)C(=O)Nc1ccc(S(N)(=O)=O)cc1 (stereo not given),,-2.17%
CCC(C)(C)NC(=O)C(c1ccc(OC)cc1)N(Cc1cccs1)C(=O)CCC(=O)Nc1cc(C)on1 (stereo not given),,-17%
COCc1cc(C)nc(N/N=C/c2ccc(-c3ccc(Cl)cc3[N+](=O)[O-])o2)c1C#N,,3.22%
Cc1ccc2c(c1)sc1nc(=O)n(-c3ccccc3)c(=O)n12,705 nM (active),
COc1ccc(/C=C\c2onc(C)c2S(=O)(=O)N2CCC(C(=O)NCCC(C)C)CC2)cc1,,-0.647%
CC1=C(C(=O)OC2CCCC(C)C2)C(c2ccccc2)NC(=O)N1 (stereo not given),,-11.2%
COc1ccc(NC(=O)CCCN2C(=O)C(c3ccccc3)Oc3cccnc32)cc1OC (stereo not given),,-7.4%
O=C(CSc1nnc(Cc2cc(=O)[nH]c(=O)[nH]2)n1-c1ccc(Cl)cc1)NC1CCCC1,,-2.11%

Compound,Potency,"activity, positive = activation"
COc1ccccc1N(C(=O)c1snc(C(N)=O)c1N)C(C(=O)NC1CCCCC1)c1cccc(OC)c1OC (stereo not given),,-11.6%
COc1ccccc1C(=O)Nc1nnc(SCC(=O)NC2CCCC2)s1,705 nM (active),
Cc1ccc(S(=O)(=O)N2CCN(c3cnn(C)c(=O)c3Cl)CC2)cc1,,-3.18%
CCOC(=O)CSc1nc2cc(C)ccc2cc1C#N,499 nM (active),
O=C(COC(=O)c1ccc(-c2nnc(-c3ccccc3)o2)cc1)c1ccccc1,396 nM (active),
COc1ccc(NC(=O)Nc2ccc(Cc3ccncc3)cc2)cc1OC,,-8.22%
CC(=O)Nc1ccc(-c2csc(Nc3ncccn3)n2)cc1,499 nM (active),
CC(C)(C)NC(=S)NNC(=O)c1ccc2ncccc2c1,3530 nM (active),
O=C(c1cc2cc([N+](=O)[O-])ccc2oc1=O)n1cccn1,,9.78%
O=C(NNC(=O)C1COc2ccccc2O1)c1ccccc1O (stereo not given),,5.4%
CC1(C)CC(=O)c2c(O)c(-c3ccccc3)c(=O)n(-c3ccccc3)c2C1,,4.96%
O=C(CCS(=O)(=O)c1ccccc1)Nc1ccc(-c2nc3ccccc3s2)cc1,158 nM (active),
Cc1ccc(N=Cc2sc(O)c3ccccc23)c(C)c1,1770 nM (active),
Cn1c(CCN2CCN(c3ccccc3)CC2)nc2cc(NC(=O)c3ccco3)ccc21,,7.93%
CCOC(=O)c1ccc(-c2nnc(-c3ccc(Cl)cc3Cl)o2)cc1,2500 nM (active),
O=C(NCCc1c[nH]c2ccccc12)C(=O)NCC(c1ccco1)N1CCN(c2ccccc2F)CC1 (stereo not given),,0.564%
CC(=O)c1cccc(NC(=O)N2CCOCC2)c1,,4.65%
Nc1c(N(CCO)C(=O)/C=C/c2ccco2)c(=O)[nH]c(=O)n1Cc1ccccc1,,-2.89%
Cc1ccc(C2C3=C(CC(C)(C)CC3=O)N(CCN3CCOCC3)C3=C2C(=O)CC(C)(C)C3)cc1,,-3.06%
CC(=O)Nc1ccc(NC(=O)COc2ncnc3ccccc23)cc1,,7.96%

# Reference: PubChem BioAssay AID493203 (National Center for Advancing Translational Sciences (NCATS), 2011)
